Reference: PubChem BioAssay (NCI)
Several values for one entry are separate records, joined by “and”; a condition that tells them apart may be missing. Identical values can stand only once. This is part of a sample that, as a whole, favours compounds with a hit. Of some 83,000 tested, about 20% had one in any assay.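 Cell lines were cultured in 96-well plates, exposed to a single compound concentration, and assessed for percent growth 48 hours later.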 A structure can be active in one record and inactive in another. Activity calls are given as the source filed them. Rule for the calls: active = growth percent below 10; inactive = the rest.

Tests used:
Test in all cases: NCI-60 one-dose screen, 48 h (100 = growth as untreated, 0 = no growth, -100 = all killed)
Settings in all cases: 10 µM unless noted
NCI-H23 lung = system: NCI-H23 lung
NCI-H226 lung = system: NCI-H226 lung
NCI-H322M lung = system: NCI-H322M lung
HOP-62 NSCLC = system: HOP-62 NSCLC
NCI-H460 lung = system: NCI-H460 lung
HOP-92 NSCLC = system: HOP-92 NSCLC
NCI-H522 lung = system: NCI-H522 lung
A549/ATCC NSCLC = system: A549/ATCC NSCLC
786-0 renal = system: 786-0 renal
COLO 205 colon = system: COLO 205 colon

| Compound | growth (NCI-H23 lung) | growth (NCI-H226 lung) | growth (NCI-H322M lung) | growth (HOP-62 NSCLC) | growth (NCI-H460 lung) | growth (HOP-92 NSCLC) | growth (NCI-H522 lung) | growth (A549/ATCC NSCLC) | growth (786-0 renal) | growth (COLO 205 colon) |
| --- | --- | --- | --- | --- | --- | --- | --- | --- | --- | --- |
| C(=N\Nc1ccc2ccccc2n1)/c1ccccn1 | 32.4% (inactive) | 10.9% (inactive) | -5.75% (active) | 6.17% (active) | 3.31% (active) | 42.2% (inactive) | 20.2% (inactive) | 8.26% (active) | 22.1% (inactive) | 20% (inactive) |
| C/C(=N\NC(=S)N1CC2CCC(CC2)C1)c1ccccn1 | 30.4% (inactive) | 11.7% (inactive) | 4.2% (active) | 24% (inactive) | -3.66% (active) | 34.1% (inactive) | 16.8% (inactive) | 5.42% (active) | 3.86% (active) | 4.4% (active) |
| S=C(SSC(=S)N1CCOCC1)N1CCOCC1 | 48.9% (inactive) | 94.5% (inactive) | 116% (inactive) | 104% (inactive) | 2.9% (active) | 122% (inactive) | -50.2% (active) | 57.2% (inactive) | 103% (inactive) | 28.6% (inactive) |
| CCCCCCCCCCCCSC(=N)N | 87.4% (inactive) | 107% (inactive) | 68.7% (inactive) | 58.3% (inactive) | -28% (active) | -22.4% (active) | 88.5% (inactive) | 40.9% (inactive) | -37.7% (active) | -95.1% (active) |
| CCCCCCCCCCCC1=NCCCN1CCCC | 94.2% (inactive) | 103% (inactive) | 98.1% (inactive) | 94.6% (inactive) | 101% (inactive) | 74.8% (inactive) | 97.6% (inactive) | 97.6% (inactive) | 99.1% (inactive) | 98% (inactive) |
| Cc1nn(CCO)c(C)c1N=[N+]([O-])c1c(C)nn(CCO)c1C | 87% (inactive) | -28.5% (active) | 98.5% (inactive) | 88.1% (inactive) | 76.3% (inactive) | -47.7% (active) | -78% (active) | 50.5% (inactive) | -82.3% (active) | -85.6% (active) |
| COc1cc([C@@H]2c3cc4c(cc3[C@H](OC3OC5COC(c6ccccc6)OC5C(O)C3O)[C@H]3COC(=O)[C@H]23)OCO4)cc(OC)c1OC (stereo partly specified) | 22.4% (inactive) | 75.9% (inactive) | 44.2% (inactive) | 29.6% (inactive) | 20.8% (inactive) | 37.7% (inactive) | 17.5% (inactive) | 64.8% (inactive) | 64% (inactive) | -77.6% (active) |
| N#C/C(=N\Nc1ccc(Cl)cc1)C(=O)C1CC1 | 42.4% (inactive) | 69.9% (inactive) | 82.1% (inactive) | 41.9% (inactive) | 44.9% (inactive) | 20% (inactive) | 35.5% (inactive) | 40.9% (inactive) | 39.6% (inactive) | 60.4% (inactive) |
| OCCOSCCO | 107% (inactive) | 102% (inactive) | 119% (inactive) | 104% (inactive) | 111% (inactive) | 124% (inactive) | 96.1% (inactive) | 111% (inactive) | 100% (inactive) | 119% (inactive) |
| O=C1C(=O)c2cccnc2-c2ncccc21 | -68.3% (active) | -28.7% (active) | 20.5% (inactive) | -44.7% (active) | -57.3% (active) | -36.9% (active) | 5.23% (active) | 6.49% (active) | -94.1% (active) | -88.5% (active) |
| CCCCCCCCCCCC[S+](C)CC(=O)[O-] (stereo unspecified) | 25.9% (inactive) | 44.3% (inactive) | 89.4% (inactive) | 38.7% (inactive) | 54% (inactive) | 30.7% (inactive) | 46.5% (inactive) | 68.4% (inactive) | 23.3% (inactive) | 2.95% (active) |
| O=C1C=CC(=O)N1c1cc(Cl)c(Cl)cc1Cl | 100% (inactive) | 100% (inactive) | 90.6% (inactive) | 100% (inactive) | 107% (inactive) | 107% (inactive) | 84.4% (inactive) | 103% (inactive) | 96% (inactive) | – |
| O=[N+]([O-])c1ccc([I+]c2ccccc2)cc1 | -55.1% (active) | -30.2% (active) | 67.4% (inactive) | -67.6% (active) | 4.38% (active) | 60.5% (inactive) | -87.8% (active) | -71.6% (active) | -15.4% (active) | -84.3% (active) |
| Cc1ccc2c(c1)sc(-c1ccc(N(C)C)cc1)[n+]2C | 12.2% (inactive) | 17.8% (inactive) | 12.7% (inactive) | 1.81% (active) | -25.7% (active) | -38.6% (active) | 8.21% (active) | 26.6% (inactive) | 7.31% (active) | -83% (active) |
| CCCCCCCCCCCCCCCCSC(=NCC)NCC | 39.4% (inactive) | 85.7% (inactive) | 17.4% (inactive) | 25.9% (inactive) | -83.9% (active) | -21.3% (active) | 23.5% (inactive) | -19.9% (active) | 11.1% (inactive) | -98.7% (active) |
| C1=C(c2ccccc2)c2ccccc2C1 | 98.5% (inactive) | 96.3% (inactive) | 78.4% (inactive) | 94% (inactive) | 99.5% (inactive) | 74.8% (inactive) | 96% (inactive) | 106% (inactive) | 86.4% (inactive) | – |
| CC1(C)CCCC2=C1C(=O)N(SC(Cl)(Cl)Cl)C2=O | 101% (inactive) | 93.6% (inactive) | 101% (inactive) | 98.2% (inactive) | 109% (inactive) | 89.5% (inactive) | -73.2% (active) | 92.6% (inactive) | 95% (inactive) | 69.8% (inactive) |
| CC(C)(C)c1ccc(O)c(Br)c1 | 93.6% (inactive) | 92.5% (inactive) | 101% (inactive) | 107% (inactive) | 95.6% (inactive) | 98.2% (inactive) | 119% (inactive) | 107% (inactive) | 100% (inactive) | 105% (inactive) |
| CCCCCCCCCCCC[N+]1(CCCCCCCCCCCC)CCCC(C)C1 (stereo unspecified) | -91.9% (active) | -77% (active) | -85.9% (active) | -96.3% (active) | -90.7% (active) | -86.5% (active) | -90.1% (active) | -98.6% (active) | -98.4% (active) | -98.8% (active) |
| COC(=O)c1cc([N+](=O)[O-])cc([N+](=O)[O-])c1Cl | 98.3% (inactive) | 102% (inactive) | 106% (inactive) | 102% (inactive) | 102% (inactive) | 99.7% (inactive) | -74% (active) | 101% (inactive) | 102% (inactive) | -64.1% (active) |
| S=C(S)OCN1CCOCC1 | 93.8% (inactive) | 97% (inactive) | 98% (inactive) | 108% (inactive) | 90.3% (inactive) | 86.4% (inactive) | 1.59% (active) | 91.6% (inactive) | 108% (inactive) | 20.7% (inactive) |
| Oc1cc(Cl)ccc1Cc1ccc(Cl)cc1O | 20.6% (inactive) | 96.6% (inactive) | 97% (inactive) | 60.5% (inactive) | 46% (inactive) | -14.4% (active) | 33.8% (inactive) | 73.7% (inactive) | 92.8% (inactive) | – |
| O=C1C=CC(=O)N1c1cccc2c1CCCC2 | 106% (inactive) | 96.4% (inactive) | 91.9% (inactive) | 105% (inactive) | 109% (inactive) | 84.2% (inactive) | 11.6% (inactive) | 104% (inactive) | 105% (inactive) | 49.1% (inactive) |
| N#CC1c2ccccc2C=CN1C(=O)CCCl (stereo unspecified) | 94.2% (inactive) | 94.1% (inactive) | 93.8% (inactive) | 99.8% (inactive) | 106% (inactive) | 60.7% (inactive) | -71.6% (active) | 96.2% (inactive) | 82% (inactive) | – |
| CC(C)(C)CC(C)(C)c1ccc(OCCOCCSC(=N)N)cc1 | 30.8% (inactive) | 92.4% (inactive) | 67.9% (inactive) | 96.1% (inactive) | 23.4% (inactive) | 37% (inactive) | -3.81% (active) | 68.8% (inactive) | -36% (active) | -80.6% (active) |
| OC(c1cc(-c2ccc(C(F)(F)F)cc2)nc(C(F)(F)F)c1)C1CCCCN1 (stereo unspecified) | 23.4% (inactive) and -44.7% (active) and 62.5% (inactive) | -7.1% (active) and -6.47% (active) and 43.1% (inactive) | 48.2% (inactive) and 29.8% (inactive) and 70.3% (inactive) | -69.8% (active) and -89.1% (active) and 57.1% (inactive) | -77.9% (active) and -77.2% (active) and -47.9% (active) | -18.8% (active) and -58.7% (active) and 36.3% (inactive) | -67.2% (active) and -80.1% (active) and 9.35% (active) | -43% (active) and -44.5% (active) and 35.6% (inactive) | -48.8% (active) and -82.2% (active) and 27% (inactive) | -90.1% (active) and -85.4% (active) and -79.8% (active) |
| O=C/C=C/c1ccc([N+](=O)[O-])cc1 | 96.7% (inactive) | 101% (inactive) | 104% (inactive) | 104% (inactive) | 106% (inactive) | 117% (inactive) | 97.3% (inactive) | 93.4% (inactive) | 102% (inactive) | 115% (inactive) |
| CCOc1ccc(Nc2nc3c(s2)C(=O)c2ccccc2C3=O)cc1 | 41.9% (inactive) | 87% (inactive) | 105% (inactive) | 113% (inactive) | 94.4% (inactive) | 85.1% (inactive) | 51.5% (inactive) | 94% (inactive) | 108% (inactive) | 100% (inactive) |
| CC(C)(C)c1ccc(CCO)cc1 | 97.5% (inactive) | 91.8% (inactive) | 84.5% (inactive) | 97.5% (inactive) | 109% (inactive) | 100% (inactive) | 85.4% (inactive) | 103% (inactive) | 98.2% (inactive) | 110% (inactive) |
